Experimental data: the supplement of paper PMC12669032
Unmarked numbers belong to inactive results.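 Rule for the calls: active = AUC reduced over 20% with Padj below 0.05 in at least 2 of 3 replicates; inactive = otherwise.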

Legend:
Assay in all cases: growth AUC relative to DMSO control (median of replicates) (fraction); higher = more growth (less inhibition), active = hit call of the paper
Conditions in all cases: 20 µM; 24 h
Akkermansia muciniphila = tested on: Akkermansia muciniphila
Outline: (§1)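 Area under the growth curve was normalised to the plate median of solvent-only wells, or to row and column medians on the industrial chemical plate. Growth curves came from anaerobic gut bacterial monocultures in mGAM at 37 °C, seeded at OD600 0.05 with 20 µM compound (1% DMSO), and read at OD600 hourly for 24 h with the minimum OD set to 0. The value is the median of three biological replicates grown on separate days.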

Bacteroides caccae = tested on: Bacteroides caccae
Outline: as §1

Bacteroides clarus = tested on: Bacteroides clarus
Outline: as §1

Bacteroides dorei = tested on: Bacteroides dorei
Outline: as §1

Bacteroides stercoris = tested on: Bacteroides stercoris
Outline: as §1

[1] = tested on: Bacteroides thetaiotaomicron
Outline: as §1

Bacteroides uniformis = tested on: Bacteroides uniformis
Outline: as §1

[2] = tested on: Bifidobacterium longum subsp. longum
Outline: as §1

Clostridium difficile = tested on: Clostridium difficile
Outline: as §1

Collinsella aerofaciens = tested on: Collinsella aerofaciens
Outline: as §1

Coprococcus comes = tested on: Coprococcus comes
Outline: as §1

Escherichia coli ED1a = tested on: Escherichia coli ED1a
Outline: as §1

Escherichia coli IAI1 = tested on: Escherichia coli IAI1
Outline: as §1

Eubacterium rectale = tested on: Eubacterium rectale
Outline: as §1

[3] = tested on: Fusobacterium nucleatum subsp. animalis
Outline: as §1

Lactobacillus gasseri = tested on: Lactobacillus gasseri
Outline: as §1

Lactobacillus paracasei = tested on: Lactobacillus paracasei
Outline: as §1

Odoribacter splanchnicus = tested on: Odoribacter splanchnicus
Outline: as §1

[4] = tested on: Parabacteroides distasonis
Outline: as §1

Parabacteroides merdae = tested on: Parabacteroides merdae
Outline: as §1

SMILES	growth AUC (Akkermansia muciniphila)	growth AUC (Bacteroides caccae)	growth AUC (Bacteroides clarus)	growth AUC (Bacteroides dorei)	growth AUC (Bacteroides stercoris)	growth AUC [1]	growth AUC (Bacteroides uniformis)	growth AUC [2]	growth AUC (Clostridium difficile)	growth AUC (Collinsella aerofaciens)	growth AUC (Coprococcus comes)	growth AUC (Escherichia coli ED1a)	growth AUC (Escherichia coli IAI1)	growth AUC (Eubacterium rectale)	growth AUC [3]	growth AUC (Lactobacillus gasseri)	growth AUC (Lactobacillus paracasei)	growth AUC (Odoribacter splanchnicus)	growth AUC [4]	growth AUC (Parabacteroides merdae)
CCOP(=S)(OCC)SCS(=O)(=O)CC	1.08	0.96	1.01	0.977	1.09	0.996	0.984	0.951	1.01	1.02	1.02	1.01	0.992	1.07	1.14	0.95	0.967	0.993	0.999	0.974
N#CC(CCc1ccc(Cl)cc1)(Cn1cncn1)c1ccccc1 (stereo not given)	1.02	0.967	0.961	0.952	0.941	0.94	0.873	0.978	0.957	0.968	0.969	1.03	1.02	1.07	0.942	0.904	0.952	0.88	0.57 (active)	0.96
CCOC(=O)c1ccccc1S(=O)(=O)NC(=O)Nc1nc(Cl)cc(OC)n1	1.1	0.991	1.03	0.933	0.97	1.01	0.962	1.4	1.03	0.993	0.988	1.03	1.02	1.05	1.07	0.969	1.05	1.1	1.07	1.04
CCC(C)c1cc([N+](=O)[O-])cc([N+](=O)[O-])c1O (stereo not given)	1.07	0.967	0.879	0.902	0.865	0.876	0.889	0.981	0.951	0.956	0.884	0.935	0.924	0.939	0.737	0.959	0.925	0.799 (active)	0.841	0.929
C[C@@H](Oc1ccc(Oc2ncc(C(F)(F)F)cc2Cl)cc1)C(=O)O	0.971	0.97	0.964	0.942	1.02	0.992	0.975	0.912	0.99	0.994	1	0.97	0.994	0.973	1.02	0.94	0.972	0.98	0.989	0.996
CCOP(=O)(OCC)OP(=O)(OCC)OCC	1.07	0.988	1	0.956	0.932	1.03	0.992	1.02	1.03	0.966	0.976	0.982	1.02	1.19	1.02	0.954	0.961	0.986	0.946	0.919
CNC(=O)O/N=C(\C)SC	0.938	0.99	0.981	1.03	1.06	0.988	0.988	0.91	0.999	1.03	0.981	0.979	1.01	1.01	0.985	1.02	0.967	0.992	0.986	1
COCC(=O)N(c1c(C)cccc1C)C(C)C(=O)OC (stereo not given)	1.11	1.03	1.02	1.03	1.08	1.02	1.02	1.1	1.04	1.02	1.02	0.989	1.01	1.04	1.09	1.09	0.987	1.04	1.05	1.05
CC1(C)C(C=C(Cl)Cl)C1C(=O)OCc1cccc(Oc2ccccc2)c1 (mixture of isomers)	1.02	0.991	0.98	1.01	1.07	1.02	1.03	0.957	1.01	0.942	0.964	1.02	0.98	0.911	0.954	0.864	1.01	0.977	1	0.951
COP(=S)(OC)Oc1ccc(C#N)cc1	1.1	1	1.03	1.04	1.02	0.989	1.04	1.01	1.03	1.01	1.04	1.04	1.02	1.11	1.04	1.03	1	1.02	1.07	1
CCCSP(=O)(OCC)SCCC	1.14	0.994	1.02	0.962	1.02	0.998	0.98	1.02	0.997	0.99	1.03	1.02	0.987	1.07	0.995	0.902	0.96	0.986	0.976	1.01
CC[C@H](C)[C@H]1O[C@]2(C=C[C@@H]1C)C[C@@H]1C[C@@H](C/C=C(\C)[C@@H](O[C@H]3C[C@H](OC)[C@@H](O[C@H]4C[C@H](OC)[C@@H](NC)[C@H](C)O4)[C@H](C)O3)[C@@H](C)/C=C/C=C3\CO[C@@H]4[C@H](O)C(C)=C[C@@H](C(=O)O1)[C@]34O)O2.O=C(O)c1ccccc1	1.08	0.0357 (active)	0.264 (active)	0.0271 (active)	0.00403 (active)	0.812	0.322 (active)	0.167 (active)	0.781	0.553 (active)	0.156 (active)	0.974	0.95	0.865	0.758	0.714 (active)	0.597	1.06	0.0402 (active)	0.345 (active)
Cc1cc(Cl)ccc1N=CN(C)C	1.01	1.01	0.995	1	0.985	1.03	1.02	0.981	0.998	1	1.01	0.998	0.963	1.16	0.978	1.04	0.997	1.01	1.03	0.988
CC(C)(C)c1cc([N+](=O)[O-])cc([N+](=O)[O-])c1O	0.623	0.973	0.742 (active)	0.931	1.03	0.837	0.876	0.964	0.885	0.96	0.859	0.93	0.923	0.908	0.638	0.852	0.859	0.722	0.83	0.942
Oc1cc(Cl)cc(Cl)c1	1.04	1.01	1	0.996	1.08	0.917	1.01	0.998	1	1.01	1.02	1	1.02	1.08	1.1	1.08	0.957	1.03	0.997	0.973
CCCCOC(=O)c1ccccc1C(=O)OCCCC	1.05	0.94	1.01	0.998	0.99	1	0.978	0.938	1.02	0.985	1	1	0.962	1.07	1.06	0.911	0.986	1.07	0.759 (active)	0.964
